{"source": "PubChem BioAssay AID2551", "about": "(National Center for Advancing Translational Sciences (NCATS), 2010)", "note": "About 17,000 (5.5%) of roughly 310,000 compounds were called active. Not shown: some 11% with an inconclusive outcome. Calls follow the shape of the dose curve; as a rule, active = well fitted inhibition curve with a large enough effect; inconclusive = small, poorly fitted or top-dose-only effect, or effect the other way; inactive = no such curve, though single readings can be large or run the other way. The entries come from a sample that favours actives as a whole. % is scaled to controls: 0 for no effect and ±100 for the full control effect; potency is read from the fitted curve at half-maximal effect.", "data": [{"molecular_target": "Nuclear receptor ROR-gamma (Mus musculus) (UniProt P51450)", "sequence (P51450 whole entry, looked up, the tested form may be a part)": "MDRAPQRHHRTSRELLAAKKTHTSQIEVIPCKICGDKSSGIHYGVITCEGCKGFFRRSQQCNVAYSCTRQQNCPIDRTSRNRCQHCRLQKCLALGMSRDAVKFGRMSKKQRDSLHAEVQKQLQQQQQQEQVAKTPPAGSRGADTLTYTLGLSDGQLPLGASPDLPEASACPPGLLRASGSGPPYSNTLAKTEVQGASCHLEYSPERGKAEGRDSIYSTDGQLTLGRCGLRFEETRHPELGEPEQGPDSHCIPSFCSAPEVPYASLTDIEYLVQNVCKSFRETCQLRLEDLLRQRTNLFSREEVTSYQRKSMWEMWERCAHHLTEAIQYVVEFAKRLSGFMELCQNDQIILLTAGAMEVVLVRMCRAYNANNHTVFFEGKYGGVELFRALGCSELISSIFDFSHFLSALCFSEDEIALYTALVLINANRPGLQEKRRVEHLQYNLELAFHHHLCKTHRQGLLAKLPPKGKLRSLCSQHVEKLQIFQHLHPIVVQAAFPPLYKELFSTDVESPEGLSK", "assay": "qHTS for inhibitors of ROR gamma transcriptional activity; also: nearly all actives have a fitted effect of over 60% in size", "conditions": "Drosophila S2 Gal4-RORgamma UAS-luciferase reporter, 20 h; series mostly up to 53.6 µM; activity change, negative = inhibition: at the top concentration", "procedure,_shortened": "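Luminescence from a UAS-regulated Photinus luciferase reporter in stably transfected Drosophila Schneider cells is measured; decreased signal marks ROR gamma inhibition. Fusion expression is induced by 700 uM copper sulfate for 20 hr.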", "values": [{"smiles": "CC(C)C[C@@H](COc1ccccc1)N1CCN(CC(C)C)CCC1=O", "activity change, negative = inhibition": "5.12% (inactive)"}, {"smiles": "CC(C)N(C(=O)Cn1cc(S(=O)(=O)CC(=O)N2CCOCC2)c2ccccc21)C(C)C", "activity change, negative = inhibition": "-7.07% (inactive)"}, {"smiles": "O=C(Nc1cnccn1)c1cccnc1", "activity change, negative = inhibition": "13.5% (inactive)"}, {"smiles": "CC(C)(C)c1ccc(/C=C/C(=O)NCCCn2ccnc2)cc1", "activity change, negative = inhibition": "9.01% (inactive)"}, {"smiles": "CCc1cccc(CC)c1NC(=S)Nc1ccc2cn[nH]c2c1", "activity change, negative = inhibition": "-26.6% (inactive)"}, {"smiles": "O=S(=O)(c1ccccc1)N(Cc1cccc(F)c1)c1ccccc1", "activity change, negative = inhibition": "2.19% (inactive)"}, {"smiles": "O=C(Nc1nc(-c2ccc(-c3ccccc3)cc2)cs1)c1cnccn1", "Potency": "1.12 µM (active)"}, {"smiles": "Cc1cc(CN(C)C(=O)c2cc(COc3ccc(C)c(C)c3)on2)n[nH]1", "activity change, negative = inhibition": "-24% (inactive)"}, {"smiles": "O=C(Cn1nnc(-c2ccccc2)n1)NCc1ccc2c(c1)OCO2", "activity change, negative = inhibition": "-22% (inactive)"}, {"smiles": "COc1cccc2sc(N(CCCN(C)C)C(=O)CCS(=O)(=O)c3ccccc3)nc12", "Potency": "11.2 µM (active)"}, {"smiles": "COc1ccc(S(=O)(=O)NCCCCOc2ccc(Cl)cc2)cc1", "activity change, negative = inhibition": "21.1% (inactive)"}, {"smiles": "COC(=O)c1cc(OC)c(OC)cc1NC(=O)CSc1ccc(C)cc1", "activity change, negative = inhibition": "-14.2% (inactive)"}, {"smiles": "CN(C)CCn1c(=S)[nH]c2ccc(Cl)cc2c1=O", "Potency": "10 µM (active)"}, {"smiles": "CCc1nc2cccnc2n1-c1ccc(C(=O)O)cc1", "activity change, negative = inhibition": "14.3% (inactive)"}, {"smiles": "CC(CNC(=O)c1ccc(Br)o1)NC(=O)c1ccc(Br)o1", "note": "(centres undefined)", "activity change, negative = inhibition": "-15% (inactive)"}, {"smiles": "CCOC(=O)C1CCCN(C(=O)/C=C/c2ccc(OC)cc2)C1", "note": "(centres undefined)", "activity change, negative = inhibition": "1.88% (inactive)"}, {"smiles": "CC1=NN(C(=O)Cc2ccc(C)cc2)C(O)(c2cccnc2)C1", "note": "(centres undefined)", "Potency": "8.91 µM (active)"}, {"smiles": "Cc1ccc(CN(CC(=O)NCC2CCCO2)S(=O)(=O)c2ccc(C)cc2)cc1", "note": "(centres undefined)", "activity change, negative = inhibition": "-3.1% (inactive)"}, {"smiles": "COc1ccc(CCNC(=O)CS(=O)(=O)Cc2nc(-c3ccc(C)cc3)oc2C)cc1OC", "activity change, negative = inhibition": "-11.7% (inactive)"}, {"smiles": "COc1ccc(C)cc1Nc1nc(-c2c(C)[nH]c3ccccc23)cs1", "activity change, negative = inhibition": "-10.8% (inactive)"}, {"smiles": "COc1ccccc1C(=O)N(C1=NC(C)CS1)c1ccc(Cl)cc1", "note": "(centres undefined)", "activity change, negative = inhibition": "16.1% (inactive)"}, {"smiles": "CCNCc1cc2cc(C)ccc2[nH]c1=O", "activity change, negative = inhibition": "-37.6% (inactive)"}, {"smiles": "CCC(C)NC(=O)c1nn(C)c(=O)c2ccccc12", "note": "(centres undefined)", "activity change, negative = inhibition": "-28.6% (inactive)"}, {"smiles": "CC(=O)c1ccc(NC(=S)NC(=O)CC(C)C)cc1", "Potency": "12.6 µM (active)"}, {"smiles": "CC(C)(C)C1CCC(=NNC(=O)c2ccc(Br)o2)CC1", "note": "(centres undefined)", "activity change, negative = inhibition": "-20.7% (inactive)"}, {"smiles": "CC1(C)CC(=O)C=C(Nc2ccccc2)C1", "activity change, negative = inhibition": "14.2% (inactive)"}, {"smiles": "Cc1nn(-c2ccccc2)c2c1c(C)c(CCC(=O)NCC1CCCO1)c(=O)n2C", "note": "(centres undefined)", "activity change, negative = inhibition": "-11.4% (inactive)"}, {"smiles": "COc1ccc(C/C(C)=N/NC(=O)c2ccncc2)cc1", "activity change, negative = inhibition": "-26.7% (inactive)"}, {"smiles": "O=C(Nc1cccc(Cl)c1)Nc1nnc(-c2ccccc2)o1", "activity change, negative = inhibition": "-9.93% (inactive)"}, {"smiles": "C#CCN(N(C)c1ncc(C(F)(F)F)cc1Cl)S(=O)(=O)c1ccc2ccccc2c1", "activity change, negative = inhibition": "-20.3% (inactive)"}, {"smiles": "Cc1nn(C)cc1CNC(=O)Nc1ccc(Cl)cc1", "activity change, negative = inhibition": "41.3% (inactive)"}, {"smiles": "CC1(C)C2CC=C(/C=N/NC(=O)C3CC3)C1C2", "note": "(centres undefined)", "activity change, negative = inhibition": "3.41% (inactive)"}, {"smiles": "COc1ccc(OCc2cc(C(=O)N3CCCC3)no2)c2ccccc12", "activity change, negative = inhibition": "-2.3% (inactive)"}, {"smiles": "CC1(C)Cc2c(sc(NC(=O)C(=O)N3CCOCC3)c2C#N)CO1", "activity change, negative = inhibition": "11.5% (inactive)"}, {"smiles": "C=CCNc1scc(-c2ccccc2)[n+]1CC=C", "Potency": "12.6 µM (active)"}, {"smiles": "CCOC(=O)c1c(NC(=S)NC(=O)/C=C/c2cccs2)sc(C)c1C", "Potency": "1.26 µM (active)"}, {"smiles": "Nc1ccccc1Sc1ccc(C(F)(F)F)cc1[N+](=O)[O-]", "activity change, negative = inhibition": "3.1% (inactive)"}, {"smiles": "Cc1cccc(C(=O)N2CCCC(Nc3ccc(C(C)C)cc3)C2)n1", "note": "(centres undefined)", "activity change, negative = inhibition": "-0.214% (inactive)"}, {"smiles": "CC(=O)C1(C)N(O)C(C)(C)C(c2cccs2)=[N+]1[O-]", "note": "(centres undefined)", "Potency": "4.47 µM (active)"}, {"smiles": "c1ccc(-c2cc(N3CCCCC3)c3ccccc3n2)cc1", "Potency": "14.1 µM (active)"}, {"smiles": "O=C(CCn1c(=S)[nH]c2cc3c(cc2c1=O)OCO3)NCc1ccc(Cl)cc1", "activity change, negative = inhibition": "-16.6% (inactive)"}, {"smiles": "COCC1CCN(C(=O)C2CCC(=O)N(Cc3cccc(C(F)(F)F)c3)C2)CC1", "note": "(centres undefined)", "activity change, negative = inhibition": "3.4% (inactive)"}, {"smiles": "O=C1N/C(=N\\N=C\\c2ccco2)SC1Cc1ccc(F)cc1", "note": "(centres undefined)", "Potency": "1 µM (active)"}, {"smiles": "O=C(c1ccc[nH]c1=S)N1CCN(S(=O)(=O)c2ccc(Br)cc2Cl)CC1", "Potency": "22.4 µM (active)"}, {"smiles": "CCn1nc(NC(=O)c2ccco2)c2cc3ccc(C)cc3nc21", "activity change, negative = inhibition": "33.6% (inactive)"}, {"smiles": "C/C=C/C(=O)OCc1csc(CC(=O)Nc2ccccc2C)n1", "activity change, negative = inhibition": "-16.8% (inactive)"}, {"smiles": "Cn1nnnc1SCC(=O)NNC(=O)c1ccc(Br)cc1", "activity change, negative = inhibition": "-10.6% (inactive)"}, {"smiles": "Clc1ccc2nc(-c3ccccc3)nc(C(Cl)Cl)c2c1", "activity change, negative = inhibition": "26.6% (inactive)"}, {"smiles": "Cn1c(=O)n(C)c2cc(C(=O)Nc3ccc(Br)cc3)ccc21", "activity change, negative = inhibition": "-36.7% (inactive)"}, {"smiles": "O=C(c1ccc(S(=O)(=O)N2CCCC2)cc1)N1CCN(c2ccccc2F)CC1", "activity change, negative = inhibition": "5.53% (inactive)"}, {"smiles": "COc1cccc(/C=N/Nc2ccc(Cl)nn2)c1", "activity change, negative = inhibition": "-7.53% (inactive)"}, {"smiles": "O=C(Nc1c2c(nn1-c1cccc(Cl)c1)CS(=O)(=O)C2)c1cccs1", "activity change, negative = inhibition": "-10.5% (inactive)"}, {"smiles": "Cc1c(C(=O)NC2CCCCC2)oc2ccccc12", "activity change, negative = inhibition": "31.6% (inactive)"}, {"smiles": "N#Cc1c(N2CCCCC2)nc(N)c2c(N)nc(SCC(=O)O)cc12", "Potency": "3.98 µM (active)"}, {"smiles": "COc1ccc(OCC(O)CN(C)C(=O)C(C)Oc2ccccc2)cc1", "note": "(centres undefined)", "activity change, negative = inhibition": "11.1% (inactive)"}, {"smiles": "O=C(N/N=C/c1cccc([N+](=O)[O-])c1)c1ccncc1", "activity change, negative = inhibition": "13.7% (inactive)"}, {"smiles": "Cc1ccc(OCC(=O)Nc2ccc(N3CCN(C(=O)c4ccco4)CC3)cc2)c(C)c1", "activity change, negative = inhibition": "24.1% (inactive)"}, {"smiles": "C=CCn1c(=S)[nH]c2scc(-c3ccco3)c2c1=O", "Potency": "1.58 µM (active)"}, {"smiles": "COc1cccc(NC(=O)c2ccc(S(=O)(=O)N(C)C)cc2)c1", "activity change, negative = inhibition": "27.1% (inactive)"}, {"smiles": "Cc1cc(=O)oc2cc(OCC(=O)Nc3nnc(C4CC4)s3)ccc12", "activity change, negative = inhibition": "-12.9% (inactive)"}, {"smiles": "O=C(NC(=S)NC1CCS(=O)(=O)C1)c1cccc([N+](=O)[O-])c1", "note": "(centres undefined)", "activity change, negative = inhibition": "-27.1% (inactive)"}, {"smiles": "O=C(COCc1cc(-c2ccc3c(c2)OCO3)on1)N1CCN(c2cccc(Cl)c2)CC1", "activity change, negative = inhibition": "4.21% (inactive)"}, {"smiles": "O=C(/C=C/NNC(=O)c1cccc(Br)c1)c1ccccc1", "activity change, negative = inhibition": "-41.4% (inactive)"}, {"smiles": "Cc1ccc2nc(N(CCN(C)C)C(=O)C3=COCCO3)sc2c1", "activity change, negative = inhibition": "-8.72% (inactive)"}, {"smiles": "O=C(NC(=S)N1CCCCC1c1cccnc1)c1ccccc1", "note": "(centres undefined)", "Potency": "0.794 µM (active)"}, {"smiles": "CCC(C)(C)n1nnnc1C(c1ccc(OC)c(OC)c1)N1CCN(C(=O)c2ccco2)CC1", "note": "(centres undefined)", "activity change, negative = inhibition": "-1.65% (inactive)"}, {"smiles": "Cc1ccc(-c2cnc(NC(=O)CCC(=O)N(C)Cc3ccccc3)n2C)cc1", "Potency": "2.24 µM (active)"}, {"smiles": "CCOc1ccc(C(=O)Nc2ccc(S(=O)(=O)Nc3cc(C)on3)cc2)cc1", "activity change, negative = inhibition": "30% (inactive)"}, {"smiles": "C/C(CCc1ccccc1)=N\\NC(=O)c1ccc(CN2CCOCC2)cc1", "activity change, negative = inhibition": "-42.7% (inactive)"}]}]}
